# From PubChem BioAssay AID1159580 (chemical genetic matrix, 2015)
# In all, about 5,500 compounds went through this assay and about 2,000 (36%) were called active. Roughly 18% stayed inconclusive and do not appear here. This is one part of the list. Unmarked numbers belong to inactive results. Rule as the data show it: active = normalized growth mostly below about 0.91 (no sharp cut-off); inconclusive = no clear call, values can overlap the other calls; inactive = mostly above about 0.92.
# Test: chemical genetic growth profiling, strain panel (AID 1159580);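 also: tested at 20 µM; growth read once vehicle control cultures reached saturation at 30 °C; 1 = growth at the plate median or of vehicle wells; lower values mean less growth of the strain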
# Conditions: growth OD
smiles,measurement,setting,value
Cc1c(Cl)cccc1SCC(=O)O,normalized growth,"S. cerevisiae deletion strains, locus YAL013W, strain DEP1, hits give low values",0.944
same,normalized growth,"S. cerevisiae deletion strains, locus YBR229C, strain ROT2, hits give low values",0.958
same,normalized growth,"S. cerevisiae deletion strains, locus YCL061C, strain MRC1, hits give low values",0.989
same,normalized growth,"S. cerevisiae deletion strains, locus YDL101C, strain DUN1, hits give low values",0.973
same,normalized growth,"S. cerevisiae deletion strains, locus YDL134C, strain PPH21, hits give low values",1.01
same,normalized growth,"S. cerevisiae deletion strains, locus YDR150W, strain NUM1, hits give low values",0.926
same,normalized growth,"S. cerevisiae deletion strains, locus YEL061C, strain CIN8, hits give low values",0.977
same,normalized growth,"S. cerevisiae deletion strains, locus YGR078C, strain PAC10, hits give low values",0.964
same,normalized growth,"S. cerevisiae deletion strains, locus YHR030C, strain SLT2, hits give low values",1.06
same,normalized growth,"S. cerevisiae deletion strains, locus YHR087W, strain rtc3, hits give low values",0.984
same,normalized growth,"S. cerevisiae deletion strains, locus YJR043C, strain POL32, hits give low values",0.973
same,normalized growth,"S. cerevisiae deletion strains, locus YJR075W, strain HOC1, hits give low values",0.937
same,normalized growth,"S. cerevisiae deletion strains, locus YKL190W, strain CNB1, hits give low values",1.01
same,normalized growth,"S. cerevisiae deletion strains, locus YLR039C, strain RIC1, hits give low values",1
same,normalized growth,"S. cerevisiae deletion strains, locus YLR058C, strain SHM2 (second series), hits give low values",0.967
same,normalized growth,"S. cerevisiae deletion strains, locus YLR085C, strain ARP6, hits give low values",1.03
same,normalized growth,"S. cerevisiae deletion strains, locus YLR262C, strain YPT6, hits give low values",0.995
same,normalized growth,"S. cerevisiae deletion strains, locus YML094W, strain GIM5, hits give low values",0.997
same,normalized growth,"S. cerevisiae deletion strains, locus YMR219W, strain ESC1, hits give low values",0.945 (active)
same,normalized growth,"S. cerevisiae deletion strains, locus YMR263W, strain SAP30, hits give low values",0.941
same,normalized growth,"S. cerevisiae deletion strains, locus YNL153C, strain GIM3, hits give low values",0.942
same,normalized growth,"S. cerevisiae deletion strains, locus YNL298W, strain CLA4 (second series), hits give low values",1.02
same,normalized growth,"S. cerevisiae deletion strains, locus YNL322C, strain KRE1, hits give low values",0.944
same,normalized growth,"S. cerevisiae deletion strains, locus YNR030W, strain Alg12, hits give low values",1
same,normalized growth,"S. cerevisiae deletion strains, locus YPL055C, strain LGE1, hits give low values",0.837
same,normalized growth,"S. cerevisiae deletion strains, locus YPL241C, strain CIN2, hits give low values",1
same,normalized growth,"S. cerevisiae deletion strains, locus YPR135W, strain CTF4, hits give low values",1.06
same,normalized growth,"S. cerevisiae strains, strain wild type, hits give low values",1.01
